Test results as given in the supplement of paper PMC9135407.
Several values for one entry are separate records, joined by “and”; a condition that tells them apart may be missing. Equal values may be shown once. Where a name gives a salt, the structure may show the parent alone. In all, about 5,800 compounds went through this assay and about 620 (11%) showed activity. This excerpt belongs to a sample that is enriched for actives. A number with no mark means an inactive call.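 Rule for the calls: active = score above a cut-off or among the top three wells of a plate; in these data no inactive exceeds 0.85.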

System: primary human hepatic stellate cells (donor 1)
Assay: scaled lipid accumulation score (0 = DMSO-like, 1 = nortriptyline-like); higher = stronger HSC inactivation (lipid re-accumulation), active = hit call of the paper
Conditions: 48 h
[1] = library stock concentration: 10 mM
[2] = library stock concentration: 1 mM
[3] = library stock concentration: 100 uM

## CN1[C@@H]2CC[C@H]1C[C@@H](OC(=O)c1cc(Cl)cc(Cl)c1)C2 [3-Tropanyl-3,5-dichlorobenzoate]
[1]
  scaled lipid accumulation score: 0.646

## CN1C2CCC1CC(OC(=O)c1cc(Cl)cc(Cl)c1)C2 (stereo unspecified)
[1]
  scaled lipid accumulation score: 1.04 (active)

## Cc1cc(C)cc(C(=O)OC2C[C@H]3CC[C@@H](C2)N3C)c1 (stereo partly specified) [Tropanyl-3,5-dimethylbenzoate]
[1]
  scaled lipid accumulation score: 0.57

## C=C(C)[C@H]1O[C@H]2CC[C@@]3(C)[C@@](O)(CC[C@H]4[C@@H]5OC(C)(C)[C@H]6C[C@@H]7C(=C)Cc8c(Cl)cc9[nH]c(c5c9c8[C@@]76O)[C@@]43C)[C@@]23O[C@H]3[C@H]1O [Penitrem A]
Library stock concentration: 7.9 mM
  scaled lipid accumulation score: ≤ -0.021

## O=c1[nH]c2ccccc2n1C1CCN(Cc2ccc(-c3[nH]c4cc5ncnc5cc4nc3-c3ccccc3)cc2)CC1 [Sigma A6730]
Library stock concentration: 80 uM
  scaled lipid accumulation score: ≤ 0
Library stock concentration: 400 uM
  scaled lipid accumulation score: ≤ 0
Library stock concentration: 2 mM
  scaled lipid accumulation score: 0.055
[1]
  scaled lipid accumulation score: 0.683

## O=c1[nH]c2ccccc2n1C1CCN(CCCC(c2ccc(F)cc2)c2ccc(F)cc2)CC1 [Pimozide] [listing 1 of 3 here]
[1]
  scaled lipid accumulation score: 1.21 (active)

## O=C(CCCN1CCC(n2c(=O)[nH]c3ccccc32)CC1)c1ccc(F)cc1 [Benperidol]
  scaled lipid accumulation score: 0.202

## O=c1[nH]c2ccccc2n1CCCN1CCC(n2c(=O)[nH]c3cc(Cl)ccc32)CC1 [Domperidone]
  scaled lipid accumulation score: 0.362
Library stock concentration: 3.33 mM
  scaled lipid accumulation score: 0.062
Library stock concentration: 4.7 mM
  scaled lipid accumulation score: 0.135 and 0.071

## O=c1[nH]c2ccccc2n1C1CCN(CCCC(c2ccc(F)cc2)c2ccc(F)cc2)CC1 [Pimozide] [listing 2 of 3 here]
  scaled lipid accumulation score: 0.242
[1]
  scaled lipid accumulation score: 0.021

## O=c1[nH]c2ccccc2n1C1CCN(CCCC(c2ccc(F)cc2)c2ccc(F)cc2)CC1 [Pimozide] [listing 3 of 3 here]
[1]
  scaled lipid accumulation score: 1.15 (active)

## c1cc(N2CCNCC2)c2cc[nH]c2c1 [4-(1-piperazinyl)-1H-Indole (hydrochloride)]
[2]
  scaled lipid accumulation score: ≤ 0

## CNCCCCCCN(C)N(O)N=O
[2]
  scaled lipid accumulation score: 0.005

## OC1CCCCC1N1CCC(c2ccccc2)CC1 (stereo unspecified)
[1]
  scaled lipid accumulation score: ≤ 0

## OC1CCCCC1N1CCC(c2ccccc2)CC1 (stereo unspecified) [Vesamicol hydrochloride]
Library stock concentration: 6.8 mM
  scaled lipid accumulation score: ≤ 0
[1]
  scaled lipid accumulation score: ≤ -0.027

## NC(=O)C[S@@+]([O-])C(c1ccccc1)c1ccccc1
[1]
  scaled lipid accumulation score: ≤ 0

## CCCCC[C@@H](/C=C/C=C\C/C=C\C/C=C\CCCC(=O)O)OO
[3]
  scaled lipid accumulation score: ≤ -0.01

## CCCCC/C=C\C/C=C\C/C=C\C/C=C\CCCC(=O)Nc1cccc(O)c1 [N-(3-hydroxyphenyl)-Arachidonoyl amide]
[2]
  scaled lipid accumulation score: 0.053

## CCN(CC)CCOC(=O)C(O)(c1ccccc1)c1ccccc1
[1]
  scaled lipid accumulation score: ≤ 0

## CCCCC/C=C\C/C=C\C/C=C\C/C=C\CCCC(=O)NCCF [Arachidonoyl-2'-Fluoroethylamide]
[2]
  scaled lipid accumulation score: ≤ 0

## CCCN1CCc2cccc3c2[C@H]1Cc1ccc(O)c(O)c1-3 [R(-)-Propylnorapomorphine hydrochloride]
[1]
  scaled lipid accumulation score: ≤ -0.038

## CCCCCCCCCC(=O)OC[C@H](COP(=O)([O-])OCC[N+](C)(C)C)OC(=O)CCCCCCCCC [1,2-Didecanoyl PC]
[2]
  scaled lipid accumulation score: ≤ 0

## S=C=Nc1cccc(C2(N3CCCCC3)CCCCC2)c1 [Metaphit]
[1]
  scaled lipid accumulation score: 0.949 (active)

## c1ccc2sc(C3(N4CCCCC4)CCCCC3)cc2c1 [BTCP maleate]
[1]
  scaled lipid accumulation score: 0.248

## c1ccc2sc(C3(N4CCCCC4)CCCCC3)cc2c1 [BTCP hydrochloride]
[1]
  scaled lipid accumulation score: 0.74

## COC(=O)[C@@H](N)CCCNC(=N)N[N+](=O)[O-]
Library stock concentration: 21.4 mM
  scaled lipid accumulation score: ≤ -0.012

## COC(=O)[C@@H](N)CCCNC(=N)N[N+](=O)[O-] [L-NAME (hydrochloride)]
[2]
  scaled lipid accumulation score: ≤ 0

## COC(=O)[C@@H](N)CCCNC(=N)N[N+](=O)[O-] [L-NAME hydrochloride]
[1]
  scaled lipid accumulation score: ≤ 0

## COC(=O)[C@@H](N)CCCNC(=N)N[N+](=O)[O-] [NG-Nitro-L-arginine methyl ester hydrochloride]
[1]
  scaled lipid accumulation score: 0.047

## c1cc2ccsc2c(N2CCNCC2)n1 [7-Piperazin-1-yl-thieno[2,3-c] Pyridine (hydrochloride)]
[2]
  scaled lipid accumulation score: ≤ 0

## c1cc(N2CCNCC2)c2cnccc2c1 [8-piperazin-1-yl-Isoquinoline (hydrochloride)]
[2]
  scaled lipid accumulation score: 0.005

## CS(=O)(=O)O.Oc1ccc2c3c1O[C@H]1c4oc5ccccc5c4C[C@@]4(O)C(C2)N(CC2CC2)CC[C@]314 [Naltriben mesylate]
[1]
  scaled lipid accumulation score: 1.27 (active)

## NC(N)=Nc1ccc2[nH]c3c(c2c1)C[C@@]1(O)[C@H]2Cc4ccc(O)c5c4[C@@]1(CCN2CC1CC1)[C@H]3O5 [GNTI dihydrochloride]
[1]
  scaled lipid accumulation score: ≤ -0.006

## NC(N)=Nc1ccc2[nH]c3c(c2c1)C[C@@]1(O)[C@H]2Cc4ccc(O)c5c4[C@@]1(CCN2CC1CC1)[C@H]3O5 [Guanidinyl-naltrindole di-trifluoroacetate]
[1]
  scaled lipid accumulation score: ≤ -0.07

## CS(=O)(=O)O.Oc1ccc2c3c1O[C@H]1c4oc5ccccc5c4C[C@@]4(O)C(C2)N(CC2CC2)CCC314 (stereo partly specified) [Naltriben methanesulfonate]
[1]
  scaled lipid accumulation score: 1.11 (active)

## Oc1ccc2c3c1O[C@H]1c4oc5ccccc5c4C[C@@]4(O)[C@@H](C2)N(CC2CC2)CC[C@]314 [Naltriben mesylate]
Library stock concentration: 4.8 mM
  scaled lipid accumulation score: 0.403

## Oc1ccc2c3c1O[C@H]1c4c(c5ccccc5n4Cc4ccccc4)C[C@@]4(O)C(C2)N(CC2CC2)CC[C@]314 [N-Benzylnaltrindole hydrochloride]
[1]
  scaled lipid accumulation score: 0.77

## Oc1ccc2c3c1O[C@H]1[C@@H](O)CC[C@@]4(O)[C@@H](C2)N(CC2CCC2)CC[C@]314 [Nalbuphine]
[1]
  scaled lipid accumulation score: 0.075

## Oc1ccc2c3c1O[C@H]1[C@@H](O)CC[C@@]4(O)[C@@H](C2)N(CC2CCC2)CC[C@]314 [Nalbuphine hydrochloride]
  scaled lipid accumulation score: ≤ 0
Library stock concentration: 5.1 mM
  scaled lipid accumulation score: 0.02
[1]
  scaled lipid accumulation score: ≤ 0

## NNCc1ccccc1 [Benzylhydrazine hydrochloride]
[1]
  scaled lipid accumulation score: 0.294

## C[C@@H]1NCCc2cc(O)c(O)cc21 [Salsolinol hydrobromide]
  scaled lipid accumulation score: ≤ 0

## C#CC(C)(O)CC (stereo unspecified)
[1]
  scaled lipid accumulation score: ≤ 0

## Cc1nnc2n1-c1ccc(Cl)cc1C(c1ccccc1)=NC2 [Alprazolam]
[1]
  scaled lipid accumulation score: ≤ 0

## Cc1ncc2n1-c1ccc(Cl)cc1C(c1ccccc1F)=NC2
[1]
  scaled lipid accumulation score: ≤ 0

## CCCCC/C=C\C=C\[C@H](CCCCCCCC(=O)O)OO
[3]
  scaled lipid accumulation score: ≤ -0.021

## C=C1[C@@H](O)[C@@H]2O[C@]3(CC[C@H](/C=C/[C@@H](C)[C@@H]4CC(C)=C[C@@]5(O[C@H](C[C@@](C)(O)C(=O)O)CC[C@H]5O)O4)O3)CC[C@H]2O[C@@H]1[C@@H](O)C[C@H](C)[C@H]1O[C@@]2(CCCCO2)CC[C@H]1C [Okadaic acid]
Library stock concentration: 600 uM
  scaled lipid accumulation score: 0.393

## COC1=CC(=O)O[C@@H](/C=C/c2ccccc2)C1 (racemic) [Kavain (+/-)]
Library stock concentration: 21.7 mM
  scaled lipid accumulation score: 0.117

## COC1=CC(=O)O[C@@H](/C=C/c2ccccc2)C1 [Kawain]
  scaled lipid accumulation score: 0.119
